The panel holds about 83,000 compounds, 20% with a hit somewhere; the sample as a whole holds those more often.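 Treatment: one concentration, 48 hours, 96-well format. Scoring: percent growth, with anything below 10 considered active.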 Active and inactive are the calls of the source.
Tests used:
Assay in all cases: NCI-60 one-dose screen, 48 h (100 = growth as untreated, 0 = no growth, -100 = all killed)
Conditions in all cases: 10 µM unless noted
NCI-H23 lung = test system: NCI-H23 lung
NCI-H226 lung = test system: NCI-H226 lung
NCI-H322M lung = test system: NCI-H322M lung
HOP-62 NSCLC = test system: HOP-62 NSCLC
NCI-H460 lung = test system: NCI-H460 lung
HOP-92 NSCLC = test system: HOP-92 NSCLC
A549/ATCC NSCLC = test system: A549/ATCC NSCLC
786-0 renal = test system: 786-0 renal
COLO 205 colon = test system: COLO 205 colon
DU-145 prostate = test system: DU-145 prostate
K-562 leukemia = test system: K-562 leukemia
MDA-MB-231 breast = test system: MDA-MB-231 breast
RXF 393 renal = test system: RXF 393 renal
SF-268 CNS = test system: SF-268 CNS
SF-295 CNS = test system: SF-295 CNS
SF-539 CNS = test system: SF-539 CNS
UACC-257 melanoma = test system: UACC-257 melanoma
M14 melanoma = test system: M14 melanoma

Measured: growth

Nc1ncnc2c1CN(Cc1ccccc1)CC2
inactive: NCI-H23 lung 98.3% | NCI-H226 lung 113% | NCI-H322M lung 117% | HOP-62 NSCLC 106% | NCI-H460 lung 107% | HOP-92 NSCLC 87.5% | A549/ATCC NSCLC 90.3% | 786-0 renal 101% | COLO 205 colon 115% | DU-145 prostate 132% | K-562 leukemia 98.1% | MDA-MB-231 breast 104% | RXF 393 renal 122% | SF-268 CNS 105% | SF-295 CNS 105% | SF-539 CNS 99.2% | UACC-257 melanoma 111% | M14 melanoma 111%

COC(=O)[C@H]1[C@H]2C[C@@H]3c4[nH]c5cc(OC)ccc5c4CCN3C[C@H]2C[C@@H](OC(=O)/C=C/c2cc(OC)c(OC)c(OC)c2)[C@@H]1OC
inactive: NCI-H23 lung 93.5% | NCI-H226 lung 101% | NCI-H322M lung 88.6% | HOP-62 NSCLC 61.6% | NCI-H460 lung 48.6% | HOP-92 NSCLC 60.5% | A549/ATCC NSCLC 74.2% | 786-0 renal 58.9% | COLO 205 colon 67.6% | DU-145 prostate 40.8% | MDA-MB-231 breast 65.1% | RXF 393 renal 61% | SF-268 CNS 68.6% | SF-295 CNS 14.6% | SF-539 CNS 71.8% | UACC-257 melanoma 85% | M14 melanoma 71.5%
active: K-562 leukemia -2.87%

O=C1OC2(c3ccccc31)c1ccccc1-c1ccccc12
inactive: NCI-H23 lung 89.6% | NCI-H226 lung 95.8% | NCI-H322M lung 103% | HOP-62 NSCLC 93.8% | NCI-H460 lung 106% | HOP-92 NSCLC 96.9% | A549/ATCC NSCLC 72.4% | 786-0 renal 86.2% | COLO 205 colon 81.7% | DU-145 prostate 114% | K-562 leukemia 36.5% | MDA-MB-231 breast 68.3% | RXF 393 renal 96.8% | SF-268 CNS 86.8% | SF-295 CNS 75.4% | SF-539 CNS 99.2% | UACC-257 melanoma 88.7% | M14 melanoma 50.7%

COC(=O)C1(NC(=O)CNC(=O)OCc2ccccc2)CCCC1
inactive: NCI-H23 lung 106% | NCI-H226 lung 99.1% | NCI-H322M lung 113% | HOP-62 NSCLC 111% | NCI-H460 lung 111% | HOP-92 NSCLC 85.2% | A549/ATCC NSCLC 95.3% | 786-0 renal 95.3% | COLO 205 colon 125% | DU-145 prostate 114% | K-562 leukemia 98.7% | MDA-MB-231 breast 95.8% | RXF 393 renal 105% | SF-268 CNS 114% | SF-295 CNS 117% | SF-539 CNS 99.4% | UACC-257 melanoma 106% | M14 melanoma 105%

CC(=O)N1N=C(c2ccc(C(F)(F)F)cc2)CC1c1ccc2c(c1)OCO2 (centres undefined)
inactive: NCI-H23 lung 79.2% | NCI-H226 lung 96.5% | NCI-H322M lung 84.8% | HOP-62 NSCLC 102% | NCI-H460 lung 85% | HOP-92 NSCLC 77.5% | A549/ATCC NSCLC 91.2% | 786-0 renal 87.4% | COLO 205 colon 100% | DU-145 prostate 113% | K-562 leukemia 73.8% | MDA-MB-231 breast 82.3% | RXF 393 renal 107% | SF-268 CNS 104% | SF-295 CNS 67.1% | SF-539 CNS 101% | UACC-257 melanoma 102% | M14 melanoma 69.7%

CCOC(=O)CNC(=O)C1(NC(=O)CNC(=O)OCc2ccccc2)CCCC1
inactive: NCI-H23 lung 105% | NCI-H226 lung 115% | NCI-H322M lung 109% | HOP-62 NSCLC 112% | NCI-H460 lung 112% | HOP-92 NSCLC 96.2% | A549/ATCC NSCLC 89.8% | 786-0 renal 94.9% | COLO 205 colon 120% | DU-145 prostate 121% | K-562 leukemia 103% | MDA-MB-231 breast 99.1% | RXF 393 renal 135% | SF-268 CNS 107% | SF-295 CNS 126% | SF-539 CNS 92.2% | UACC-257 melanoma 110%

CCOC(=O)C1C(=O)NC(C(=O)OCC)(C(=O)OCC)C1CC (centres undefined)
inactive: NCI-H23 lung 112% | NCI-H226 lung 97.7% | NCI-H322M lung 119% | HOP-62 NSCLC 109% | NCI-H460 lung 117% | HOP-92 NSCLC 98% | A549/ATCC NSCLC 97.2% | 786-0 renal 107% | COLO 205 colon 114% | DU-145 prostate 117% | K-562 leukemia 114% | MDA-MB-231 breast 98.7% | RXF 393 renal 116% | SF-268 CNS 108% | SF-295 CNS 113% | SF-539 CNS 122% | UACC-257 melanoma 106%

C(=C1c2ccccc2-c2ccccc21)c1ccncc1
inactive: NCI-H23 lung 58.5% | NCI-H226 lung 86.8% | NCI-H322M lung 80.1% | HOP-62 NSCLC 56.3% | NCI-H460 lung 33.7% | HOP-92 NSCLC 55.9% | A549/ATCC NSCLC 49.1% | 786-0 renal 58.2% | COLO 205 colon 49.4% | DU-145 prostate 84.9% | K-562 leukemia 11.4% | MDA-MB-231 breast 44.2% | RXF 393 renal 72.3% | SF-268 CNS 54.8% | SF-295 CNS 35.6% | SF-539 CNS 56.3% | UACC-257 melanoma 74.5% | M14 melanoma 18.7%

COc1ccc(-c2ccc(O)c(C(=O)/C=C/c3cc(OC)c(OC)c(OC)c3)c2)cc1
inactive: NCI-H23 lung 72.7% | NCI-H226 lung 99.1% | NCI-H322M lung 81.8% | HOP-62 NSCLC 103% | NCI-H460 lung 79.9% | HOP-92 NSCLC 56% | A549/ATCC NSCLC 80.5% | 786-0 renal 99.4% | COLO 205 colon 83.7% | DU-145 prostate 83.7% | K-562 leukemia 56.5% | MDA-MB-231 breast 85.6% | RXF 393 renal 94.5% | SF-268 CNS 79.6% | SF-295 CNS 92.4% | SF-539 CNS 96.8% | UACC-257 melanoma 86.6% | M14 melanoma 93.6%

Cc1cc(-c2ccccc2)cc(C)n1
inactive: NCI-H23 lung 103% | NCI-H226 lung 102% | NCI-H322M lung 105% | HOP-62 NSCLC 112% | NCI-H460 lung 112% | HOP-92 NSCLC 95.4% | A549/ATCC NSCLC 92.7% | 786-0 renal 99% | COLO 205 colon 120% | DU-145 prostate 125% | K-562 leukemia 98% | MDA-MB-231 breast 101% | RXF 393 renal 117% | SF-268 CNS 111% | SF-295 CNS 101% | SF-539 CNS 102% | UACC-257 melanoma 108% | M14 melanoma 103%

COc1ccc(C2=NN(C(N)=S)C(c3ccc4c(c3)OCO4)C2)cc1 (centres undefined)
inactive: NCI-H23 lung 26.7% | NCI-H226 lung 58.2% | NCI-H322M lung 25.6% | HOP-62 NSCLC 46.7% | NCI-H460 lung 42.6% | HOP-92 NSCLC 54% | A549/ATCC NSCLC 58.6% | 786-0 renal 30.6% | COLO 205 colon 56.5% | MDA-MB-231 breast 48.7% | RXF 393 renal 48.5% | SF-268 CNS 21.5% | SF-539 CNS 21.4% | UACC-257 melanoma 38% | M14 melanoma 21.6%
active: DU-145 prostate -3.99% | K-562 leukemia 5.68% | SF-295 CNS -9.16%

Nc1ccc(N=Nc2ccccc2)cc1[N+](=O)[O-]
inactive: NCI-H23 lung 90.7% | NCI-H226 lung 86% | NCI-H322M lung 80.5% | HOP-62 NSCLC 91.9% | NCI-H460 lung 100% | HOP-92 NSCLC 91.7% | A549/ATCC NSCLC 85.9% | 786-0 renal 107% | COLO 205 colon 95% | DU-145 prostate 109% | K-562 leukemia 87.4% | MDA-MB-231 breast 65.8% | RXF 393 renal 104% | SF-268 CNS 85.3% | SF-295 CNS 113% | SF-539 CNS 92.6% | UACC-257 melanoma 103% | M14 melanoma 104%

From PubChem BioAssay (NCI)
